Data taken from the antibiotic and cytotoxicity screens of Wong et al. (2023).
The campaign covered roughly 39,000 compounds. About 3,300 (8.5%) were called active. What follows is part of a selection rich in actives, with near analogues and random picks from the rest.

tested on: HepG2; test: cytotoxicity call (relative viability < 0.9); settings: 10 µM

| SMILES | cytotoxicity call |
| --- | --- |
| C[C@@H]1CN([C@H](C)CO)C(=O)Cc2cc(NC(=O)Nc3ccc(F)cc3)ccc2O[C@H]1CN(C)Cc1ccc(Oc2ccccc2)cc1 | active |
| COCC(=O)N(C)C[C@@H]1Oc2cc(C#C[C@H](C)O)ccc2S(=O)(=O)N([C@H](C)CO)C[C@@H]1C | inactive |
| COc1ccc(S(=O)(=O)N(C)C[C@H]2Oc3ccc(NS(=O)(=O)c4ccc(C)cc4)cc3CC(=O)N([C@H](C)CO)C[C@@H]2C)cc1 | inactive |
| C[C@@H]1CN([C@@H](C)CO)S(=O)(=O)c2ccc(C#CC3CCCCC3)cc2O[C@@H]1CN(C)C(=O)Cc1ccncc1 | inactive |
| CC(C)[Si](C#C[Si](C(C)C)(C(C)C)C(C)C)(O[C@H](C)c1cn(Cc2cccc(Cl)c2)nn1)C(C)C | inactive |
| COc1ccc(S(=O)(=O)Nc2ccc3c(c2)C(=O)N([C@H](C)CO)C[C@@H](C)[C@@H](CN(C)C(=O)Nc2cccc4ccccc24)O3)cc1 | inactive |
| COc1ccc(CN(C)C[C@H]2Oc3ccc(NC(=O)Nc4cccc5ccccc45)cc3CC(=O)N([C@@H](C)CO)C[C@H]2C)cc1 | active |
| COc1ccc(NC(=O)Nc2ccc3c(c2)C(=O)N([C@H](C)CO)C[C@H](C)[C@H](CN(C)Cc2ccc4c(c2)OCO4)OCCCC[C@@H](C)O3)cc1 | inactive |
| Cc1noc(C)c1NC(=O)N[C@@H]1C=C[C@H](CC(=O)N2CCN(C)CC2)O[C@H]1CO | inactive |
| COc1ccc(NC(=O)Nc2cccc3c2O[C@H](CN(C)S(=O)(=O)c2cn(C)cn2)[C@H](C)CN([C@@H](C)CO)C3=O)cc1 | inactive |
| C[C@H]1CN([C@@H](C)CO)C(=O)Cc2cc(NC(=O)Nc3ccc(F)cc3)ccc2O[C@H]1CN(C)Cc1ccc(Cl)c(Cl)c1 | active |
| COc1ccccc1CN1C(=O)c2ccccc2[C@](Cc2ccccc2I)(C(=O)NCCCN(C)C)[C@@H]1c1ccc(CO)cc1 | active |
| Cc1cccc(S(=O)(=O)N2C[C@H](O)COC[C@H]3O[C@H](CC(=O)NCCCN4CCOCC4)CC[C@@H]32)c1 | inactive |
| COc1ccc(S(=O)(=O)N(C)C[C@H]2Oc3ccc(NS(=O)(=O)c4ccccc4)cc3CC(=O)N([C@H](C)CO)C[C@H]2C)cc1 | inactive |
| COc1ccc(NC(=O)N(C)C[C@@H]2Oc3ccc(NS(=O)(=O)c4c(C)noc4C)cc3C(=O)N([C@@H](C)CO)C[C@H]2C)cc1 | inactive |
| C[C@H](CO)N1C[C@H](C)[C@@H](CN(C)CC2CCCCC2)Oc2ccc(NC(=O)Nc3ccccc3)cc2C1=O | inactive |
| C[C@@H]1CN([C@H](C)CO)C(=O)c2cc(NC(=O)CCC(F)(F)F)ccc2O[C@H]1CN(C)Cc1ccc(Oc2ccccc2)cc1 | inactive |
| COc1ccc(-c2cnc3c(c2)C(=O)N([C@@H](C)CO)C[C@@H](C)[C@H](CN(C)C(=O)Cc2ccccn2)O3)cc1 | inactive |
| Cc1ccc(S(=O)(=O)Nc2ccc3c(c2)C(=O)N([C@@H](C)CO)C[C@@H](C)[C@H](CN(C)C(=O)Cc2ccccc2)OCCCC[C@H](C)O3)cc1 | inactive |
| C[C@@H]1CCCCO[C@@H](CN(C)Cc2ccc(Cl)c(Cl)c2)[C@@H](C)CN([C@H](C)CO)C(=O)c2cc(NC(=O)C3CCCCC3)ccc2O1 | active |
| O=C1N[C@@H]2[C@@H]1[C@H]1C=C[C@H]2C1 | inactive |

| SMILES | cytotoxicity call |
| --- | --- |
| C[C@@H]1CCCCO[C@H](CN(C)Cc2ccccc2)[C@@H](C)CN([C@@H](C)CO)C(=O)c2cc(NS(=O)(=O)c3cccs3)ccc2O1 | inactive |
| C[C@@H]1CCCCO[C@@H](CN(C)Cc2ccncc2)[C@H](C)CN([C@@H](C)CO)C(=O)c2cc(NC(=O)C3CCCCC3)ccc2O1 | inactive |
| C[C@H]1CCCCO[C@@H](CN(C)CC2CC2)[C@@H](C)CN([C@@H](C)CO)C(=O)c2cc(NC(=O)Nc3ccc(F)cc3)ccc2O1 | inactive |
| Cc1ccc(S(=O)(=O)Nc2ccc3c(c2)CC(=O)N([C@H](C)CO)C[C@H](C)[C@@H](CN(C)S(C)(=O)=O)O3)cc1 | inactive |
| C[C@H](CO)N1C[C@H](C)[C@@H](CN(C)Cc2ccc(Cl)c(Cl)c2)OCCCC[C@H](C)Oc2ccc(NS(=O)(=O)c3ccc(Cl)cc3)cc2C1=O | inactive |
| O=C(CCCCCCC(=O)NO)NO | inactive |
| CC[C@H](C)n1ncn(-c2ccc(N3CCN(c4ccc(OC[C@H]5CO[C@](Cn6cncn6)(c6ccc(Cl)cc6Cl)O5)cc4)CC3)cc2)c1=O | inactive |
| O=C(C[C@@H]1C=C[C@@H](NC(=O)CN2CCOCC2)[C@@H](CO)O1)NCCc1ccccc1 | inactive |
| COc1ccc(NC(=O)Nc2cccc3c2O[C@@H](CN(C)Cc2ccc(Cl)c(Cl)c2)[C@@H](C)CN([C@H](C)CO)C3=O)cc1 | active |
| COCC(=O)N(C)C[C@H]1Oc2cc(C#CCC3CCCC3)ccc2S(=O)(=O)N([C@@H](C)CO)C[C@H]1C | inactive |
| CNC(=O)C[C@H]1CC[C@H]2[C@@H](COC[C@@H](O)CN2C(=O)Nc2ccc3c(c2)OCO3)O1 | inactive |
| C[C@@H]1CCCCO[C@H](CN(C)Cc2ccc3c(c2)OCO3)[C@@H](C)CN([C@@H](C)CO)C(=O)c2cc(NC(=O)Nc3cccc4ccccc34)ccc2O1 | active |
| COCC#Cc1ccc2c(c1)O[C@H](CN(C)C(=O)c1ccccc1F)[C@@H](C)CN([C@H](C)CO)S2(=O)=O | inactive |
| N[C@H](C(=O)O)c1ccc(C(=O)O)c(O)c1 | inactive |
| C[C@@H]1CN([C@@H](C)CO)C(=O)c2cccc(NC(=O)C3CCCCC3)c2O[C@H]1CN(C)Cc1ccc(Cl)c(Cl)c1 | inactive |
| C[C@H]1CN([C@@H](C)CO)C(=O)c2cc(NS(=O)(=O)c3ccc(F)cc3)ccc2O[C@@H]1CN(C)S(C)(=O)=O | inactive |
| CCOC(=O)[C@H]1CSCCN1 | inactive |
| C[C@H](CO)N1C[C@H](C)[C@@H](CN(C)Cc2ccc(Cl)c(Cl)c2)OCCCC[C@H](C)Oc2ccc(NC(=O)C3CCCCC3)cc2C1=O | inactive |
| C[C@H](CO)N1C[C@H](C)[C@H](CN(C)Cc2ccc(Oc3ccccc3)cc2)Oc2ccc(NC(=O)C3CCCCC3)cc2CC1=O | active |
| Nc1nc(=O)[nH]cc1NC(=O)c1ccccc1 | inactive |
| COc1ccc(NC(=O)Nc2ccc3c(c2)C(=O)N([C@@H](C)CO)C[C@@H](C)[C@H](CN(C)CC2CCCCC2)O3)cc1 | inactive |

| SMILES | cytotoxicity call |
| --- | --- |
| CC(C)NC(=O)Nc1ccc2c(c1)CC(=O)N([C@H](C)CO)C[C@@H](C)[C@@H](CN(C)Cc1ccc3c(c1)OCO3)O2 | inactive |
| Cc1ccc(S(=O)(=O)Nc2ccc3c(c2)C(=O)N([C@@H](C)CO)C[C@H](C)[C@@H](CN(C)S(C)(=O)=O)OCCCC[C@@H](C)O3)cc1 | inactive |
| COc1ccc([Si](C)(C)[C@H]2[C@H](CCn3cc([C@H](O)c4ccccc4)nn3)O[C@@]3(C(=O)N(Cc4cccc(N5CCC5=O)c4)c4ccccc43)[C@@H]2C)cc1 | inactive |
| COc1cc(C(=O)N2CCC(N3CCN(C)CC3)CC2)ccc1Nc1ncc2c(n1)N(C)c1ccccc1C(=O)N2C | active |
| C[C@@H]1CCCCO[C@H](CN(C)Cc2ccc(C(F)(F)F)cc2)[C@H](C)CN([C@@H](C)CO)C(=O)c2cc(NC(=O)Nc3ccccc3)ccc2O1 | active |
| C[C@H](CO)N1C[C@H](C)[C@@H](CN(C)Cc2ccc(Oc3ccccc3)cc2)Oc2ccc(NC(=O)Cc3cn(C)c4ccccc34)cc2CC1=O | inactive |
| C[C@H]1CCCCO[C@@H](CN(C)CC2CCCCC2)[C@@H](C)CN([C@@H](C)CO)C(=O)c2cc(NC(=O)CCCN(C)C)ccc2O1 | active |
| C[C@@H]1CCCCO[C@@H](CN(C)C(=O)NC2CCCCC2)[C@H](C)CN([C@H](C)CO)C(=O)c2cc(NS(=O)(=O)c3ccccc3)ccc2O1 | inactive |
| CC(C)CC#Cc1ccc2c(c1)O[C@H](CN(C)C(=O)C1CCOCC1)[C@@H](C)CN([C@@H](C)CO)S2(=O)=O | inactive |
| C[C@@H]1CCCCO[C@@H](CN(C)Cc2ccccc2)[C@H](C)CN([C@H](C)CO)C(=O)c2cc(NC(=O)C3CCCCC3)ccc2O1 | inactive |
| C[C@H](CO)N1C[C@H](C)[C@H](CN(C)Cc2ccc3c(c2)OCO3)Oc2c(NS(=O)(=O)c3cn(C)cn3)cccc2C1=O | inactive |
| C[C@@H]1CN([C@@H](C)CO)C(=O)c2cc(NC(=O)CCCN(C)C)ccc2O[C@H]1CN(C)Cc1ccncc1 | inactive |
| COc1ccc(S(=O)(=O)N[C@H]2C=C[C@@H](CC(=O)NCCc3ccncc3)O[C@@H]2CO)cc1 | inactive |
| C[C@H]1CN([C@@H](C)CO)C(=O)c2cc(NC(=O)Cn3cnnn3)ccc2O[C@H]1CN(C)CC1CCCCC1 | inactive |
| CN(C)CCNC(=O)c1ccccn1 | inactive |
| C[C@H]1CN([C@@H](C)CO)C(=O)c2cccc(NC(=O)C3CC3)c2O[C@@H]1CN(C)S(=O)(=O)c1ccc(F)cc1 | inactive |
| C[C@H](CO)N1C[C@H](C)[C@H](CN(C)S(=O)(=O)c2ccc(Cl)cc2)OCCCC[C@H](C)Oc2ccc(NC(=O)Nc3cccc4ccccc34)cc2C1=O | inactive |
| COc1ccccc1C#Cc1ccc2c(c1)O[C@@H](CN(C)Cc1cncnc1)[C@@H](C)CN([C@@H](C)CO)S2(=O)=O | inactive |
| COCC(=O)N1[C@H](C(=O)NCc2ccccc2)[C@@H](CO)[C@@H]2Cn3c(cccc3=O)[C@@H]21 | inactive |
